From PubChem BioAssay AID1159580 (chemical genetic matrix, 2015)
Where “and” joins values, the source holds several entries; their conditions need not be identical. Identical values can stand only once. Hit rate of the full screen: of about 5,500 compounds, about 2,000 (36%) were called active. About 18% were inconclusive and are not listed. Cut-off read from the data, not from the text of the source: active = normalized growth mostly below about 0.91 (no sharp cut-off); inconclusive = no clear call, values can overlap the other calls; inactive = mostly above about 0.92. This is one part of the list.

Assay: chemical genetic growth profiling, strain panel (AID 1159580);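 note: tested at 20 µM; growth read once vehicle control cultures reached saturation at 30 °C; 1 = growth at the plate median or of vehicle wells; lower values mean less growth of the strain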
Details: growth OD

Measured: normalized growth

Cc1ccccc1C(OCCN(C)C)c1ccccc1 (stereo not given)
inactive: S. cerevisiae deletion strains, locus YJR075W, strain HOC1, hits give low values 0.986 and 0.988 | S. cerevisiae deletion strains, locus YKL009W, strain mrt4, hits give low values 0.999 | S. cerevisiae deletion strains, locus YKL068W, hits give low values 0.996 | S. cerevisiae deletion strains, locus YKL085W, strain MDH1 (second series), hits give low values 1 | S. cerevisiae deletion strains, locus YKL085W, strain MDH1, hits give low values 1 | S. cerevisiae deletion strains, locus YKL160W, strain elf1, hits give low values 1.01 | S. cerevisiae deletion strains, locus YKL190W, strain CNB1, hits give low values 0.996 | S. cerevisiae deletion strains, locus YKR001C, strain vps1, hits give low values 1.03 | S. cerevisiae deletion strains, locus YKR026C, strain gcn3, hits give low values 1.01 | S. cerevisiae deletion strains, locus YKR091W, strain srl3, hits give low values 1.01 | S. cerevisiae deletion strains, locus YLL001W, strain dnm1, hits give low values 1 | S. cerevisiae deletion strains, locus YLL026W, hits give low values 1.01 | S. cerevisiae deletion strains, locus YLL041C, strain sdh2, hits give low values 0.998 | S. cerevisiae deletion strains, locus YLR027C, strain aat2, hits give low values 0.994 | S. cerevisiae deletion strains, locus YLR039C, strain RIC1, hits give low values 1.14 | S. cerevisiae deletion strains, locus YLR058C, strain SHM2, hits give low values 0.996 | S. cerevisiae deletion strains, locus YLR102C, strain apc9, hits give low values 1 | S. cerevisiae deletion strains, locus YLR113W, strain HOG1, hits give low values 0.956 | S. cerevisiae deletion strains, locus YLR221C, strain rsa3, hits give low values 1.01 | S. cerevisiae deletion strains, locus YLR258W, strain gsy2, hits give low values 1 | S. cerevisiae deletion strains, locus YLR262C, strain YPT6 (second series), hits give low values 1.05 | S. cerevisiae deletion strains, locus YLR262C, strain YPT6, hits give low values 1.13 | S. cerevisiae deletion strains, locus YLR268W, strain sec22, hits give low values 1.05 | S. cerevisiae deletion strains, locus YLR320W, strain mms22, hits give low values 1.02 | S. cerevisiae deletion strains, locus YLR330W, strain CHS5, hits give low values 1.01 | S. cerevisiae deletion strains, locus YLR342W, strain FKS1 (second series), hits give low values 1 | S. cerevisiae deletion strains, locus YLR342W, strain FKS1, hits give low values 1.03 | S. cerevisiae deletion strains, locus YLR357W, strain rsc2, hits give low values 1.01 | S. cerevisiae deletion strains, locus YLR370C, strain arc18, hits give low values 1 | S. cerevisiae deletion strains, locus YLR371W, strain rom2, hits give low values 1.01 | S. cerevisiae deletion strains, locus YLR384C, strain iki3, hits give low values 1.01 | S. cerevisiae deletion strains, locus YLR418C, strain cdc73, hits give low values 0.94 | S. cerevisiae deletion strains, locus YML016C, strain PPZ1, hits give low values 1 | S. cerevisiae deletion strains, locus YML032C, strain rad52, hits give low values 1.01 | S. cerevisiae deletion strains, locus YML120C, strain ndi1, hits give low values 1.01 | S. cerevisiae deletion strains, locus YML124C, strain tub3, hits give low values 1 | S. cerevisiae deletion strains, locus YMR058W, strain fet3, hits give low values 0.977 | S. cerevisiae deletion strains, locus YMR078C, strain ctf18, hits give low values 1.01 | S. cerevisiae deletion strains, locus YMR125W, strain sto1, hits give low values 1.01 | S. cerevisiae deletion strains, locus YMR129W, hits give low values 1.01 | S. cerevisiae deletion strains, locus YMR205C, strain PFK2, hits give low values 1.02 | S. cerevisiae deletion strains, locus YMR223W, strain ubp8, hits give low values 0.997 | S. cerevisiae deletion strains, locus YMR231W, strain pep5, hits give low values 0.998 | S. cerevisiae deletion strains, locus YMR263W, strain SAP30, hits give low values 0.985 | S. cerevisiae deletion strains, locus YMR307W, strain GAS1, hits give low values 1.01 | S. cerevisiae deletion strains, locus YNL067W, strain RPL9B, hits give low values 0.994 | S. cerevisiae deletion strains, locus YNL071W, strain lat1, hits give low values 1 | S. cerevisiae deletion strains, locus YNL128W, strain TEP1, hits give low values 1 | S. cerevisiae deletion strains, locus YNL153C, strain GIM3, hits give low values 1.01 | S. cerevisiae deletion strains, locus YNL175C, strain NOP13, hits give low values 1 | S. cerevisiae deletion strains, locus YNL183C, strain NPR1, hits give low values 0.945 | S. cerevisiae deletion strains, locus YNL197C, strain WHI3, hits give low values 1 | S. cerevisiae deletion strains, locus YNL209W, strain ssb2, hits give low values 1 | S. cerevisiae deletion strains, locus YNL224C, strain SQS1, hits give low values 0.994 | S. cerevisiae deletion strains, locus YNL233W, strain BNI4, hits give low values 1.01 | S. cerevisiae deletion strains, locus YNL248C, strain rpa49, hits give low values 1.01 | S. cerevisiae deletion strains, locus YNL250W, strain rad50, hits give low values 0.989 | S. cerevisiae deletion strains, locus YNL271C, strain bni1, hits give low values 1.01 | S. cerevisiae deletion strains, locus YNL298W, strain CLA4, hits give low values 1.03 | S. cerevisiae deletion strains, locus YNL307C, strain MCK1, hits give low values 1.02 | S. cerevisiae deletion strains, locus YNL322C, strain KRE1 (second series), hits give low values 1.03 | S. cerevisiae deletion strains, locus YNL322C, strain KRE1, hits give low values 0.997 and 0.999 | S. cerevisiae deletion strains, locus YNR049C, strain mso1, hits give low values 1.02 | S. cerevisiae deletion strains, locus YNR052C, strain pop2, hits give low values 1.01 | S. cerevisiae deletion strains, locus YOL006C, strain TOP1, hits give low values 0.986 | S. cerevisiae deletion strains, locus YOL012C, strain htz1 0.949 | S. cerevisiae deletion strains, locus YOL147C, strain pex11, hits give low values 1.01 | S. cerevisiae deletion strains, locus YOR001W, strain rrp6, hits give low values 0.994 | S. cerevisiae deletion strains, locus YOR061W, strain CKA2, hits give low values 1 | S. cerevisiae deletion strains, locus YOR069W, strain VPS5, hits give low values 1 | S. cerevisiae deletion strains, locus YOR070C, strain gyp1, hits give low values 0.996 | S. cerevisiae deletion strains, locus YOR080W, strain dia2, hits give low values 0.996 | S. cerevisiae deletion strains, locus YOR083W, strain WHI5 (second series), hits give low values 1 | S. cerevisiae deletion strains, locus YOR083W, strain WHI5, hits give low values 1.02 | S. cerevisiae deletion strains, locus YOR106W, strain vam3, hits give low values 1.03 | S. cerevisiae deletion strains, locus YOR136W, strain idh2, hits give low values 0.988 | S. cerevisiae deletion strains, locus YOR144C, strain elg1, hits give low values 1 | S. cerevisiae deletion strains, locus YOR184W, strain ser1, hits give low values 1.03 | S. cerevisiae deletion strains, locus YOR231W, strain MKK1, hits give low values 0.961 | S. cerevisiae deletion strains, locus YOR265W, strain rbl2, hits give low values 0.994 | S. cerevisiae deletion strains, locus YOR270C, strain vph1, hits give low values 0.972 | S. cerevisiae deletion strains, locus YOR290C, strain snf2, hits give low values 1.03 | S. cerevisiae deletion strains, locus YOR316C, strain cot1, hits give low values 1 | S. cerevisiae deletion strains, locus YPL051W, strain arl3, hits give low values 0.994 | S. cerevisiae deletion strains, locus YPL078C, strain atp4, hits give low values 1 | S. cerevisiae deletion strains, locus YPL106C, strain sse1, hits give low values 1.02 | S. cerevisiae deletion strains, locus YPL240C, strain hsp82, hits give low values 0.982 | S. cerevisiae deletion strains, locus YPL241C, strain CIN2, hits give low values 1 and 0.994 | S. cerevisiae deletion strains, locus YPL256C, strain CLN2, hits give low values 0.933 | S. cerevisiae deletion strains, locus YPR119W, strain clb2, hits give low values 1 | S. cerevisiae deletion strains, locus YPR141C, strain kar3, hits give low values 0.994 | S. cerevisiae deletion strains, locus YPR163C, strain tif3, hits give low values 1.01 | S. cerevisiae deletion strains, locus YPR167C, strain met16, hits give low values 1 | S. cerevisiae deletion strains, strain wtn01, hits give low values 1.02 | S. cerevisiae strains, strain wild type, hits give low values 0.989
